# Data as given in PubChem BioAssay AID1650 (Southern Research Specialized Biocontainment Screening …, 2009).
# Results with a measured potency or affinity are listed apart. Activity calls are given as the source filed them. The rule behind the calls is not given here.
# Assay: host cell cytotoxicity of antiviral hits, dose response, cytotoxicity control for West Nile virus antiviral project, secondary assay (AID 1650)
# Settings: Mammalian host cell viability, cytotoxicity counter-screen; series mostly up to 10 µM
row,SMILES,outcome
1,Cc1ccc2[nH]c(=O)c(CN(CCCN(C)C)C(=O)Nc3ccc(Cl)cc3)cc2c1,inactive
2,CCN1C/C(=C/c2ccc(N3CCOCC3)cc2)C(=O)/C(=C/c2ccc(N3CCOCC3)cc2)C1,inactive
3,COc1cc(C(=O)/C=C/c2cccnc2)ccc1O,inactive
4,Cc1ccc(COc2cccc(/C=N/NC(=O)c3nnn(-c4nonc4N)c3C)c2)cc1,inactive
5,Cc1ccc(Cl)cc1N1CCN(CC(=O)Nc2ccc(CN3CCCCC3)cc2)CC1,inactive
6,Cc1cccc(CN2CCC(CNC(=O)Nc3ccc(F)c(Cl)c3)CC2)c1,inactive
7,Cc1nn(Cc2ccc(Cl)cc2)c(C)c1NC(=O)CSc1nc2c(c(C(F)(F)F)n1)CCc1ccccc1-2,inactive
8,CCN(CC)CCNC(=O)c1sc2ncn(CC(=O)Nc3ccc(C)c(Cl)c3)c(=O)c2c1C,inactive
9,CCc1ccc(-c2cc3c(=O)n(CC(=O)NCCCN4CCN(CC)CC4)nc(C)n3n2)cc1,inactive
10,CN1CCN(CCCN2c3ccccc3Sc3ccc(C(F)(F)F)cc32)CC1,inactive
11,Cc1ccc(C)c(N2CCN(CCCNC(=O)Cn3cccc3C(=O)c3ccccc3)CC2)c1,inactive
12,CC(C)c1ccc(-c2cc(C(=O)NN3CCN(C)CC3)c3ccccc3n2)cc1,inactive
13,COc1ccc(C2c3c(ncn(CCN4CCOCC4)c3=N)Oc3ccc4ccccc4c32)cc1 (centres undefined),inactive
14,Cc1ccc(/C=C2/Sc3ccc(C(=O)N4CCN(C)CC4)cc3NC2=O)cc1,inactive
15,CCN(CC)CCCNc1oc(-c2cccc(Cl)c2)nc1C#N,inactive
16,O=C(CCN1C(=O)/C(=C/c2ccccc2Cl)SC1=S)NCCc1ccc(O)cc1,inactive
17,O=C(CCN1C(=O)/C(=C/c2ccccc2)SC1=S)NCCc1ccc(O)cc1,inactive
18,COc1cc2nc(N3CCN(C(=O)C4COc5ccccc5O4)CC3)nc(N)c2cc1OC (centres undefined),inactive
19,CN1/C(=C\C(=S)NC(=O)c2cccc(Br)c2)C(C)(C)c2ccccc21,inactive
20,COc1ccc(C2c3ccc4ccccc4c3Oc3ncn(CCO)c(=N)c32)cc1OC (centres undefined),inactive

row,SMILES,outcome
1,CCn1nc(C)c(CN2CCC(C(=O)Nc3cccc(-c4cccc(F)c4)c3)CC2)c1C,inactive
2,Nc1nonc1-n1nnc(C(=O)N/N=C/c2ccc(OCc3ccccc3)cc2)c1CNc1ccccc1,inactive
3,O=C(Oc1ccccc1)c1ccc(-n2cnnn2)cc1,inactive
4,COc1cc2c(OC(C)=O)c3c(c(-c4ccc5c(c4)OCO5)c2cc1OC)C(=O)OC3,inactive
5,Cc1ccc(-c2nc3ccccc3n3nnnc23)cc1,inactive
6,CCN(CC)S(=O)(=O)c1ccc(OC)c(NC(=O)c2cccc([N+](=O)[O-])c2C)c1,inactive
7,Cn1cnc([N+](=O)[O-])c1Oc1cccc2ccccc12,inactive
8,CCOC(=O)C(=CNc1ccc2c(c1)nnn2-c1ccc(Cl)cc1)C(=O)OCC,inactive
9,CN(C)CCN(C)Cc1ccccc1Sc1cccc2ccccc12,inactive
10,O=C(c1ccc2c(=O)n(Cc3ccc4c(c3)OCO4)c(=O)[nH]c2c1)N1CCN(c2ccccc2)CC1,inactive
11,CCN(CC)CCCNC(=O)c1cc(-c2ccccc2)c(N2CCCCC2)s1,inactive
12,Cc1cc(C)cc(SCc2noc(C(=O)NCCCN3CCOCC3)c2C(=O)NCCCN2CCOCC2)c1,inactive
13,CCCN1CCN(C(=S)Nc2ccc3nc(N4CCN(CC)CC4)cc(C)c3c2)CC1,inactive
14,COc1ccc(-n2c(=S)[nH]c3cc(C(=O)NCc4cccnc4)ccc3c2=O)c(OC)c1,inactive
15,CC(C)(C)n1nnnc1C(c1ccccc1)N1CCc2ccccc2C1 (centres undefined),inactive
16,CN(C)CCCNC(=S)N1CCN(c2nc(-c3ccccc3)cs2)CC1,inactive
17,O=c1c(O[C@@H]2O[C@H](CO)[C@@H](O)[C@H](O)[C@H]2O)c(-c2ccc(O)c(O)c2)oc2cc(O)cc(O)c12,inactive
18,Cc1cccn2c(=O)c3cc(C(=O)NCCN4CCOCC4)c(=N)n(Cc4ccc(F)cc4)c3nc12,inactive
19,Cc1ccc(-c2cc(C(=O)N(C)Cc3cnn(C)c3C)c3cc(Br)ccc3n2)cc1,inactive
